# Experimental data from ChEMBL document CHEMBL4513216, “Probing the Open Global Health Chemical Diversity Library for Multistage-Active Starting Points for Next-Generation Antimalarials” (ACS Infect Dis, 2020).
# About 8,600 (12%) of roughly 69,000 compounds showed an effect of 50% or more. Only a selection was taken, and strong results are over-represented in it overall.
# System: Plasmodium berghei
# Test: Screen against P. berghei liver stage (PbLuc), transformed with Luciferase, at 10uM
# Type: functional, HepG2
# Details: tested at 10 uM
row,SMILES,INHIBITION [%]
1,O=C1NCCN1C1CCCN(Cc2coc(-c3ccc(F)cc3)n2)C1 (stereo not drawn),75.2
2,COCCNc1ccc(CC2CCNC2)cn1 (stereo not drawn),-26.2
3,Cc1noc(NC(=O)c2ccccc2)n1,-10.6
4,Cn1cnnc1CCNC(=O)c1cnn(Cc2ccccc2)c1,10.7
5,Cc1nc(N2CCOCC2)nc2c1CCN(Cc1nccn1C)CC2,38.5
6,CCN1CCN(C(C)CNC(=O)Nc2nnc(C)s2)CC1 (stereo not drawn),34.6
7,NC(=O)CCC1CCCN(Cc2cnc(N3CCCCC3)nc2)C1 (stereo not drawn),67.8
8,CCN1CCN(C(=O)c2cc(-c3ccc(C)o3)n[nH]2)[C@H]2CS(=O)(=O)C[C@H]21,-1.04
9,Cc1noc(C)c1CN1C[C@@H]2COC[C@H](C(=O)N3CCCO3)[C@@H]2C1,62.5
10,CC(Oc1ccc2c(c1)OCO2)C(=O)N1CCC(N2CCOCC2)CC1 (stereo not drawn),63
11,CCCS(=O)(=O)N1CCC(NC(=O)c2ccc(Cl)s2)CC1,21
12,CC1CCc2nc(NC(=O)CN(C)C(=O)c3ccco3)sc2C1 (stereo not drawn),31.4
13,CCOc1cc(C(=O)N2CCCC(n3nc(C)nc3C)C2)ccn1 (stereo not drawn),-11.9
14,O=C(CSc1ccccn1)N1C[C@@H]2CC[C@H]1CN(Cc1cscn1)C2,-38.9
15,Cc1ccc(S(=O)(=O)N[C@H](CO)C(C)C)cc1N(C)C,6.94
16,CC(=O)N1N=C(Cc2ccccc2)OC1C(=O)NCC(=O)OC(C)(C)C (stereo not drawn),12.5
17,Cn1cnc2c1CCN(Cc1c(Cl)ccc3cccnc13)C2,-20.8
18,CC(=O)N1CCC2(CC1)CN(C(C)C)c1ccc(F)cc12,12.2
19,CC(C)N1CC[C@H]2[C@H](C[C@@H](Cn3cncn3)N2c2nccs2)C1,0.71
20,Cc1ccc(C(=O)N2CCc3c(CN4CCCC4)nn(C)c3C2)cc1C,44.3
21,Cc1cc(C2CCC2)nc(N2CCC3(CCCN(C)C3=O)C2)n1 (stereo not drawn),-14.3
22,COc1ccc(C(=O)n2nc(C)c(C)c2C)cc1,30.7
23,Fc1cccc2[nH]c(CN3CCc4cncnc4C3)nc12,52.8
24,Cc1ncccc1NC(=O)c1nc2c(n1C)CCN(C(=O)C1CC1)C2,66.6
25,CC(C)n1nc2c(cc1=O)CN(CCCN1CCCC1=O)CC2,11.9
26,CN1CCCC1(CCCc1cccnc1)C(=O)NCc1nccn1C (stereo not drawn),15.5
27,c1ccc2c(N3CCCCC3Cn3cncn3)ncnc2c1 (stereo not drawn),-11.1

row,SMILES,INHIBITION [%]
1,CN(Cc1csc(-c2cccs2)n1)CC(O)CO (stereo not drawn),51.5
2,COC(=O)c1ccoc1CN(C)CC(=O)N(C)C,22.8
3,CC(N)C(=O)N1CCC(Oc2cccc(C(F)(F)F)c2)CC1 (stereo not drawn),26.6
4,CN(C)Cc1cnc(C2CCN(C(=O)c3cc(F)cc(F)c3)C2)[nH]1 (stereo not drawn),2.05
5,C(=C\c1ccc(CN2CCCC2)cn1)/c1ccccc1,84.2
6,COCCn1cnnc1C1CCCN(c2cnccn2)C1 (stereo not drawn),30.4
7,Cc1nn(Cn2ccc(C(=O)N3CCCCCC3)n2)c(C)c1Cl,26.9
8,CCNc1ncc(C(=O)NCc2csc(C)n2)cn1,35.4
9,COc1cc(N2CCc3ncnc(-c4ccncc4)c3CC2)ncn1,33
10,c1cc2c(cc1CSCc1noc(C3CC3)n1)OCCO2,74.3
11,NC(=O)N1CCCC(C(=O)Nc2cccc(Cl)c2)C1 (stereo not drawn),37.5
12,CC1CN(CCC(=O)NCCc2cccnc2)Cc2ccccc2O1 (stereo not drawn),26.1
13,CN(Cc1nc(N)nc(N(C)C)n1)Cc1cccc2ccccc12,-57.5
14,CN(C)S(=O)(=O)NCc1cccnc1Oc1ccc(F)cc1F,31.7
15,CC(C)n1cc(-n2cc3nc(N4CCOCC4)[nH]cc-3c2=O)cn1,5.18
16,O=C(C1CCOCC1)N1CCc2ncc(CN3CCCC3)n2CC1,29.9
17,c1cncc(CN2CCn3cc(CN4CCCCC4)nc3C2)c1,35.8
18,NC(=O)C1CCCN1C1CCN(C(=O)c2cccc3c2OCO3)CC1 (stereo not drawn),8.59
19,CN(Cc1nc2ccccc2o1)CC1CCCN1c1cccnn1 (stereo not drawn),55
20,CCc1[nH]n(C)c(=N)c1-c1ccc2c(c1)OCO2,53.6
21,Cc1cc(NC(=O)CCNC(C)(C)c2nc(C)c(C)s2)no1,53.8
22,CC(C#N)(NC(=O)c1ccc(C#N)cc1)C1CC1 (stereo not drawn),2.45
23,COc1cccc(OCC(=O)N(C)c2cccnc2N(C)C)c1,33.1
24,COCCCC1(C(=O)O)CCCN(C(=O)c2ccc(Cl)cc2F)C1 (stereo not drawn),39.3
25,O=C(NCCCc1ccccn1)c1cn(CCN2CCNCC2)nn1,-37.8
26,CN(Cc1ccc(C(N)=O)cc1)c1ccc(C(F)(F)F)cn1,1.79
